Only some compounds are listed: those with a hit (about 19% of all), similar ones and a draw of the others.
Pf growth 48h = Primary qHTS for delayed death inhibitors of the malarial parasite plastid, 48 hour incubation; P. falciparum luciferase growth in erythrocytes, 48 h; Potency, µM (series often up to 28.7 µM), without a hit: at the highest dose activity change, negative = inhibition, most hits filed as inhibitors; hit rate 5.9% among 310,000; AID 504832, 2011; note: potency is the fitted concentration of half-maximal effect; % is set by controls: 0 for no effect and ±100 for the full control effect
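Firefly luciferase activity from engineered P. falciparum reports growth; inhibitors lower the luminescent signal. Cultures contained 2% hematocrit erythrocytes at 0.1% final parasitemia.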
Pf growth 96h = Primary qHTS for delayed death inhibitors of the malarial parasite plastid, 96 hour incubation; Potency, µM (series often up to 28.7 µM), inactives show at the top dose activity change, negative = inhibition, usual class: inhibitors; P. falciparum luciferase reporter growth, 96 h; hit rate 6.9% among 320,000; AID 504834, 2011; note: potency is the fitted concentration of half-maximal effect; % is set by controls: 0 for no effect and ±100 for the full control effect
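Readout is luminescence from an integrated firefly luciferase in P. falciparum. Red cells, 2% hematocrit and 0.05% parasitemia final, were cultured with compound through two parasite generations (96 hours) at 37 C, 5% CO2.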
Cycloheximide cs = Cycloheximide Counterscreen for Small Molecule Inhibitors of Shiga Toxin. AID 2314, 2010. cell reporter, cycloheximide protein synthesis inhibition counterscreen. max response, %. hit rate 12% among 300,000; in the data active = max response mostly above about 13%, no sharp cut-off; inactive = mostly below about 14%; note: read at 38.3 µM for the half of the compounds with a filed dose; 0% is about no effect
MARV entry inh = qHTS for inhibitors of binding or entry into cells for Marburg Virus; hit rate 1.8% among 300,000; Potency, µM (series often up to 37.8 µM), for inactives: top-dose activity change, negative = inhibition, usual class: inhibitors; Marburg virus pseudotyped entry inhibition, cell reporter; AID 540276, 2011; calls by dose curve; tested in HEK293 cells; note: potency is the fitted concentration of half-maximal effect; % is set by controls: 0 for no effect and ±100 for the full control effect
Shiga inhibitor = A qHTS for Small Molecule Inhibitors of Shiga Toxin. hit rate 9.2% among 290,000. inhibition, % at 38.7 µM. Vero cells, Shiga toxin protein synthesis inhibition reporter. AID 2315, 2010; in the data active = inhibition mostly above about 28%, no sharp cut-off; inactive = mostly below about 43%; note: 0% is about no effect
Lassa entry inh = qHTS for Inhibitors of binding or entry into cells for Lassa Virus; Lassa virus pseudotype entry inhibition, cell reporter; Potency, µM (series often up to 37.9 µM), inactives show top-dose activity change, negative = inhibition, most hits filed as inhibitors; hit rate 1.2% among 300,000; AID 540256, 2011; calls by dose curve; tested in HEK293 cells; note: potency is the fitted concentration of half-maximal effect; % is set by controls: 0 for no effect and ±100 for the full control effect; nearly all actives have a fitted effect of over 50% in size
* hit, by the source's call; i = inactive; ? = inconclusive; nt = no result shown; [ ] = another dose, or the depositor's remark. Unless noted, calls come from the whole dose curve; as a rule, active = well fitted inhibition curve with a large enough effect; inconclusive = small, poorly fitted or top-dose-only effect, or another doubt; inactive = no such curve, though single readings can be large or run the other way.

SMILES | Pf growth 48h | Pf growth 96h | Cycloheximide cs | MARV entry inh | Shiga inhibitor | Lassa entry inh
CC(C)NC(=O)c1ccc(CSCc2ccccc2Cl)o1 | 1.5µM* | 4.7µM* | 27* | ? | 21 | ?
COC(=O)c1ccc(NC(=S)NN2CCCCC2c2cccnc2)cc1 (stereo not drawn) | 0% | 5% | 14* | ? | 33 | 12%[46.1 µM]
O=C(NC1CCN(Cc2ccccc2)CC1)c1cc(S(=O)(=O)Nc2ccc(F)cc2)ccc1Cl | 9.3µM* | 9.3µM* | nt | ? | nt | ?
Cc1ccc2c(c1)N(C(=O)CCC(=O)N1CCC(C(N)=O)CC1)CC(C)O2 (stereo not drawn) | -5% | 13µM* | -2 | nt | 8 | nt
CCCCCn1c(=O)[nH]c2cc(C(=O)NC3CCN(Cc4ccccc4)CC3)ccc2c1=O | nt | nt | nt | -1%[46.1 µM] | nt | -6%
COc1ccc(Cl)cc1N(CC(=O)N1CCCC1)S(=O)(=O)c1ccc(C)cc1 | -28% | ? | -2 | ? | -2 | -14%[46.1 µM]
COc1cccc(N2CCN(CC(=O)Nc3ccccc3C(=O)NCc3ccccc3)CC2)c1 | 9.3µM* | ? | nt | nt | nt | nt
CCOc1ccc(NC(=S)NC23CC4CC(CC(C4)C2)C3)cc1 | 10µM* | 21% | 1 | nt | 7 | nt
CC(=O)c1cccc(NC(=S)NCCc2ccc(Cl)cc2)c1 | -27% | ? | 8 | ? | 22 | 10%
N#Cc1ccccc1S(=O)(=O)N1CCN(C(=O)CCC2CCCC2)CC1 | 0% | ? | nt | nt | nt | nt
O=C1NN(c2ccccc2)C(=O)C2C3C=CC(C4CC34)C12 (stereo not drawn) | -1% | 77% | -2 | 1% | -10 | 5%
CC(O)c1cccc(NC(=O)CCCc2ccccc2)c1 (stereo not drawn) | 28% | 38% | 12 | nt | 49* | nt
CC(=O)c1cc(O)c2ccccc2c1O | ? | ? | 31* | nt | 66* | nt
Cc1ccc(N(CC(=O)NC2CCCC2)C(=O)CCCC(=O)Nc2ccccn2)cc1C | -13% | ? | 9 | -18% | -3 | -16%
COCCCNC(=O)c1cccs1 | 8% | nt | -2 | 7%[46.1 µM] | -19 | 2%
CCCCNC(=S)N(C)/N=C/c1sc(N2CCCCC2)nc1-c1cccs1 | 10µM* | 12µM* | -2 | 0% | 4 | 1%
CC(C)CC1(C(=O)NCCN2CCOCC2)C=CCN1C(=O)c1ccccc1 (stereo not drawn) | -9% | -26% | -1 | 27% | -9 | -10%
N#CCCn1cc(C(=O)CN2C(=O)C(=O)N(C3CCCC3)C2=O)c2ccccc21 | ? | -21% | nt | 1%[46.1 µM] | nt | 11%
O=C(c1ccc2c(c1)OCO2)C1CCCN(Cc2ccccc2OC(F)F)C1 (stereo not drawn) | 39% | -4% | -2 | nt | -9 | nt
COc1cccc(C2NC(=O)NC(C)=C2C(=O)Nc2cc(OC)ccc2OC)c1 (stereo not drawn) | -5% | 0% | -5 | 1% | -3 | -25%
CN(C)CCCNC(=O)c1ccccc1Oc1ccccc1 | -4% | -17% | 8 | 1%[46.1 µM] | 12 | 22%
COc1ccc(C(=O)/C=C/Nc2ccc(NC(C)=O)cc2)cc1OC | ? | 91% | 0 | 3% | 22 | 4%
Fc1ccccc1-n1cn[nH]c1=S | 50% | 57% | 28* | nt | 69* | nt
O=[N+]([O-])c1ccc(Cl)c(S(=O)(=O)N2CCCCCC2)c1 | -19% | 10µM* | -1 | 6% | -2 | -7%
COc1cccc(-c2ccc(NC(=O)C3CCCN(Cc4nccn4C)C3)cc2)c1 (stereo not drawn) | ? | 13µM* | 22* | ? | 35* | -4%
SMILES | Pf growth 48h | Pf growth 96h | Cycloheximide cs | MARV entry inh | Shiga inhibitor | Lassa entry inh
COCCNS(=O)(=O)c1ccc(Cl)c(C(=O)NC2CCN(Cc3ccccc3)CC2)c1 | 16% | 1% | -4 | -1%[46.1 µM] | -13 | -6%[46.1 µM]
CCCCN(C)CCOc1ccccc1OCC | 11% | ? | 4 | ? | 9 | ?
Cc1ccccc1Nc1nccc(N(C)C)c1C#N | 23% | ? | -1 | 19%[46.1 µM] | 8 | 18%[46.1 µM]
CC(C)NC(=O)CCCc1ccccc1 | 51% | -15% | 27* | 23% | 58* | -2%
COc1ccc(-n2c(C)c(C(C)=O)c3cc(OCC(N)=O)ccc32)cc1 | ? | ? | -1 | ? | -13 | ?
COc1ccc(NC(=O)Cc2cccc(F)c2)cc1S(=O)(=O)Nc1ccccc1Cl | ? | ? | 1 | ? | -2 | ?
Cc1cc(C)c(NS(=O)(=O)c2ccc3c(c2)NC(=O)CCS3)c(C)c1 | 12µM* | 8.3µM* | -2 | nt | 2 | -5%[46.1 µM]
CCC(C(=O)N1CCN(c2ccccc2)CC1)n1nc(C)c2sc3ccccc3c2c1=O (stereo not drawn) | nt | nt | nt | 1%[46.1 µM] | nt | -1%[46.1 µM]
CCN(CC)C(=O)Cn1cc(/C=C2\C(=O)NC(=O)N(c3ccccc3F)C2=O)c2ccccc21 | 1% | ? | 8.5* | ? | 33 | ?
NC(=O)N/N=C/c1cn(-c2ccccc2)nc1-c1cccs1 | ? | ? | 36* | 0%[46.1 µM] | 51* | 9%
COc1ccc(CNc2nc(C)cc(C)c2C#N)cc1 | 7% | 2% | -1 | 12% | nt | 0%
Cc1ccsc1C(=O)OCC(=O)Nc1sccc1C(N)=O | 105% | 275% | 42* | -3% | 65* | 3%
Cc1ccc(CNC(=O)COC(=O)c2ccc(S(=O)(=O)N3CCOCC3)cc2)cc1 | nt | nt | nt | -13% | nt | -11%
CCN(Cc1ccncc1)C(=S)Nc1ccccc1 | 24% | 2.9µM* | -2 | 6%[46.1 µM] | -11 | -5%
COc1ccc(CCN2C(=O)C(Oc3ccccc3C)C2c2ccc3c(c2)OCO3)cc1OC (stereo not drawn) | 12µM* | 58% | 1 | ? | -6 | ?
O=C(CCS(=O)(=O)Cc1ccccc1)NC1CCCCC1 | 2% | nt | 1 | 1% | -17 | 7%
COc1ccc(/C=C/C(=O)c2cc(F)ccc2OC(=O)c2ccccc2C)cc1OC | ? | -35% | -1 | 5.2µM* | -7 | ?
CC(=O)NC1=NN(C(C)=O)C(C)(c2cccnc2)S1 (stereo not drawn) | 5% | 8% | 10 | ? | -10 | 0%
CCOc1ccc(OCCC(=O)OCC(=O)N2CCN(S(=O)(=O)c3ccc(Cl)cc3)CC2)cc1 | -21% | -3% | 35* | ? | 54* | ?
Cc1cc2oc(C(=O)Nc3ccc(S(=O)(=O)N4CCCC(C)C4)cc3)cc(=O)c2cc1Cl (stereo not drawn) | 13µM* | ? | -3 | 11µM* | -5 | ?
COc1ccc(NC(=O)c2ccc(Cn3cc(Cl)cn3)cc2)cc1 | 58% | 0% | -5 | 13%[46.1 µM] | -4 | 8%[46.1 µM]

Screening results from PubChem.
